Potency data for 40 compounds are collected here from PubChem BioAssay (Tox21).

Records with an inconclusive call do not appear. A call without a number means that no potency is given here. Calls of active or inactive are those of the source. Calls follow the shape of the dose curve; as a rule, active = well fitted activation curve with a large enough effect in the repeat runs; inconclusive = weak or mixed curves; inactive = no such curve, though single readings can be large or run the other way.

Chain of Aryl hydrocarbon receptor (Homo sapiens) (P35869 whole entry, looked up): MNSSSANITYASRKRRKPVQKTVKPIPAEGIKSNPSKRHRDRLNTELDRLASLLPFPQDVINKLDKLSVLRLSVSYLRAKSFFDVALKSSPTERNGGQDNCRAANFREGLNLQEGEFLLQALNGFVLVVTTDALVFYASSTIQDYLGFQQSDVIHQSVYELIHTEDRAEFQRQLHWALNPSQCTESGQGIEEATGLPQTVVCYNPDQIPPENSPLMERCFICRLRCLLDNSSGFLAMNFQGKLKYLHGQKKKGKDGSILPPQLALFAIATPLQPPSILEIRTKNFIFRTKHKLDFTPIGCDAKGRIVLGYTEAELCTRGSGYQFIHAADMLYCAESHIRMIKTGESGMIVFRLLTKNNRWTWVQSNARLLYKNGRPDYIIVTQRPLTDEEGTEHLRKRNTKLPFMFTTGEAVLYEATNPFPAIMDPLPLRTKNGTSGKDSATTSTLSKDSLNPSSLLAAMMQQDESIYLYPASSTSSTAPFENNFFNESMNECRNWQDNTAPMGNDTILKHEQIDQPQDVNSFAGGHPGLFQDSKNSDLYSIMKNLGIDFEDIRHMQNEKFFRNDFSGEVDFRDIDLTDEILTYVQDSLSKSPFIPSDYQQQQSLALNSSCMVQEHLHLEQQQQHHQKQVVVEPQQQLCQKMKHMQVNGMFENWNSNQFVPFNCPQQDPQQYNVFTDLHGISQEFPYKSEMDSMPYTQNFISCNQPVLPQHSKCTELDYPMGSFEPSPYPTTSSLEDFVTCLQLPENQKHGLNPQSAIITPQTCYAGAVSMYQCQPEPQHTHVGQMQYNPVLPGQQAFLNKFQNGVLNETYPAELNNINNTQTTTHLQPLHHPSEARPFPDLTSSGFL

The test deals with Aryl hydrocarbon receptor (Homo sapiens) (UniProt P35869). As to the kind of experiment: qHTS assay to identify small molecule that activate the aryl hydrocarbon receptor (AhR) signaling pathway (AID 743085).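 Also: HG2L7.5c1 human HepG2 liver cells with stably integrated DRE-driven firefly reporter; nearly all actives have a fitted effect of over 15% in size.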 Particulars: HepG2 AhR-luc (HG2L7.5c1), luciferase, 24 h; series mostly up to 70.3 µM. From the text:
U.S. Tox21 Program National Center for Advancing Translational Sciences [NCATS] NIH Chemical Genomics Center [NCGC] U.S. Environmental Protection Agency [EPA] National Institutes of Environmental Health Sciences [NIEHS] National Toxicology Program [NTP] U.S. Food and Drug Administration [FDA] Tox21 Assay overview: The Aryl hydrocarbon Receptor (AhR), a member of the family of basic helix-loop-helix transcription factors, is crucial to adaptive responses to environmental changes. AhR mediates cellular responses to environmental pollutants such as aromatic hydrocarbons through induction of phase I and II enzymes but also interacts with other nuclear receptor signaling pathways. A cell based HepG2-AhR-luc assay (HG2L7.5c1 cell line, developed by Dr. Michael S. Denison, University of California at Davis, was used to assess the activation of AhR. HepG2 (human hepatocellular carcinoma) cells were stably transfected with an Ah receptor-responsive firefly luciferase reporter gene plasmid containing 20 dioxin responsive elements and luciferase reporter gene. Increased luciferase activity can be used to identify the compounds that induce AhR activation.
Tox21 Assay Protocol Summary: 4000 cells in 5 uL/well were dispensed into white wall/solid bottom 1536-well plates using a Multidrop Combi (Thermo Fisher Scientific Inc., Waltham, MA) dispenser. After the assay plates were incubated at 37C for 5 h, 23 nL of compound or DMSO vehicle was transferred to the assay plates by a pintool station (Kalypsys, San Diego, CA). The plates were incubated at 37C for 24 hr. After 1 ul/well of CellTiter-Fluor reagent (Promega, Madison, WI) was added into the assay plates using a Flying Reagent Dispenser (FRD) (Aurora Discovery, CA), the assay plates were incubated at 37C for 30 min. The fluorescence intensity in the plates was measured using a ViewLux plate reader (PerkinElmer, Shelton, CT), followed by the addition of 4 uL of ONE-Glo Luciferase Assay reagent (Promega) using an FRD (Aurora Discovery). After the assay plates were incubated at room temperature for 30 min, luminescence intensity was measured using a ViewLux plate reader (Perkin Elmer).
For the compound `CC(C)c1cc(C(C)C)cc(C(C)C)c1`, the Potency entry is “inactive”.

On to `CCCCC(CC)COC(=O)CC#N` (stereo not given), for which the Potency result was “inactive”.

In the case of `CCC(C)SSC(C)CC` (stereo not given), the Potency entry is “inactive”.

Regarding `CC(CC(=O)Cl)CC(C)(C)C` (stereo not given), the Potency entry is “inactive”.

As to `Cc1ccccc1OCC(=O)O`, the Potency result was “inactive”.

On to `O=CN1CCCCC1`, for which the Potency result was “inactive”.

As for `CCCCCCC(O)CO` (stereo not given), the Potency result was “inactive”.

In the case of `CN1CCN(C(=O)C2CCCCC2)CC1`, the Potency entry is “inactive”.

Take `C=CCOC(=O)CCCCCCCC`: the Potency entry was “inactive”.

In the case of `C/C(Cl)=C/CCl`, the Potency entry was “inactive”.

For `CCOC(=O)[C@H](CCc1ccccc1)N[C@H]1CS[C@H](c2cccs2)CN(CC(=O)O)C1=O`, the Potency entry was “inactive”.

With `COCc1nnc(-c2ccc[n+]([O-])c2)n1-c1c(Cl)c(Cl)cc2[nH]c(=O)c(=O)[nH]c12`, the Potency entry is “inactive”.

`O=Cc1ccc(C(=O)O)cc1`: the Potency result was “inactive”.

In the case of `CCCCCC(=O)CC`, the Potency entry was “inactive”.

Turning to `COCCCOc1cc(C[C@@H](C[C@H](N)[C@@H](O)C[C@H](C(=O)NCC(C)(C)C(N)=O)C(C)C)C(C)C)ccc1OC`, the Potency result is “inactive”.

For `CN(C)c1ccncc1`, the Potency result was “inactive”.

On to `O=Cc1ccccc1S(=O)(=O)O`, for which the Potency entry was “inactive”.

For the compound `C[C@@H](CN1CC(=O)NC(=O)C1)N1CC(=O)NC(=O)C1`, the Potency entry is “inactive”.

For `NC(=O)CC[C@@H](N)C(=O)O`, the Potency result was “inactive”.

In the case of `CC(C)(C)OC(=O)c1ccccc1C(=O)O`, the Potency entry was “inactive”.

Take `CCC(C)(C)C`: the Potency entry was “inactive”.

Take `COC(=O)c1c(C)cc(O)c(C)c1O`: the Potency result is “inactive”.

In the case of `CC(CN1CC(=O)NC(=O)C1)N1CC(=O)NC(=O)C1` (stereo not given), the Potency entry was “inactive”.

In the case of `CC1(C)S[C@@H]2[C@H](NC(=O)Cc3ccccc3)C(=O)N2[C@H]1C(=O)O` (tested in a mixture with another compound), the Potency result is “inactive”.

With `CC1=C(O)C(=O)CO1`, the Potency entry is “inactive”.

On to `C=CCCCCCCCCCCCCCC`, for which the Potency result was “inactive”.

For the compound `O=S(=O)(O)c1ccc(Cl)cc1`, the Potency result was “inactive”.

Regarding `CCCCN1C(=O)c2ccccc2C1=O`, the Potency entry was “inactive”.

With `CC(=O)OC1CCC(C(C)(C)C)CC1` (stereo not given), the Potency result was “inactive”.

As for `CCO[Si](CC(C)C)(OCC)OCC`, the Potency entry is “inactive”.

For `CCCC[O][Al]([O]CCCC)[O]CCCC`, the Potency result is “inactive”.

For the compound `CC(=O)Nc1ccc(S(=O)(=O)Nc2cc(C)on2)cc1`, the Potency result is “inactive”.

Regarding `CC(C)C(C)C`, the Potency entry was “inactive”.

For the compound `CCCCNCC`, the Potency result was “inactive”.

In the case of `O=C(OOC(=O)c1ccccc1)c1ccccc1`, the Potency entry is “inactive”.

Turning to `O=c1c(O)c(O)c1=O`, the Potency entry was “inactive”.

As for `CC(C)(C)NCC(O)COc1cccc2c1CCC(=O)N2` (stereo not given), the Potency result was “inactive”.

On to `CC(=O)Oc1ccc(C(C)=O)cc1`, for which the Potency result is “inactive”.

On to `CCCC(=O)C(CC)Sc1ccoc1C` (stereo not given), for which the Potency result was “inactive”.

Consider `C=CCN1CCc2nc(N)sc2CC1`, for which the Potency result is “inactive”.
